# GRP78 ERSR act = inducers of ER stress response in human glioma cells; 0.02% of 420,000 active; U87-MG GRP78 promoter luciferase reporter, 16 h; Potency, µM, without a hit: top-dose activation, actives largely listed as activators; AID 602332; note: potency is the fitted concentration of half-maximal effect; series mostly up to about 76 µM; % of control where 0% means no effect; nearly all actives have a fitted effect of over 35% in size
#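 Stably transfected U87-MG glioma cells carrying a GRP78-based luciferase sensor; 16 h compound incubation. Luminescence end-point read 10 min after Bright-Glo addition at room temperature.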
# ClpP mod = qHTS Assay for Activators of ClpP; ATP-dependent Clp protease proteolytic subunit (Bacillus subtilis (strain 168)), P80244; purified B. subtilis ClpP, FRET peptide cleavage, 20 min; Potency, µM (top dose mostly 57.5 µM), for inactives: at the highest dose activity change, negative = active; 1.9% of 340,000 active; AID 651965, 2013; active = well fitted falling curve with a large enough effect; inconclusive = small, poorly fitted or top-dose-only effect; inactive = no such curve, though single readings can be large or run the other way; note: potency is the fitted concentration of half-maximal effect; the source files actives as falling curves though it sought activators and does not explain the sign; nearly all actives have a fitted effect of over 65% in size
# Target sequence (P80244 whole entry, looked up): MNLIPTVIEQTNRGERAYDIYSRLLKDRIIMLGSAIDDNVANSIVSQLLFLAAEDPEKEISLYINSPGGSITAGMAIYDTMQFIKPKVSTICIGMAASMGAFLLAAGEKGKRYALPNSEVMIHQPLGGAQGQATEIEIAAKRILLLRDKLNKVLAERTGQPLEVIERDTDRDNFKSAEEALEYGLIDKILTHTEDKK
#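 Buffer: 100 mM Tris/HCl pH8, 100 mM KCl, 0.05% low protease BSA, 2.5% glycerol, 0.01% Tween-20. ClpP 10 microg/mL final; 20 min RT; delta FRET normalized to ADEP and DMSO controls.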
# TCR act = activates T cell receptor signaling; 330,000 tested, under 10 active; Potency, µM (top dose mostly 9.22 µM), for the others: top-dose activation of IL-2 secretion, hits mostly activators; AID 504894; primary human leukocytes, anti-CD3, IL-2 HTRF, 48 h; note: % of control where 0% means no effect
#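 Compounds are tested in HTS on primary human leukocytes co-incubated with a-CD3 beads for 48 hr. IL-2 output is measured by time-resolved FRET.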
# Mito fusion yeast = blocks mitochondrial division or promotes mitochondrial fusion. 0.23% of 320,000 active. Potency, µM (series often up to 46.1 µM), inactives show at the top dose growth rescue (activation), usual class: activators. S. cerevisiae fusion-defective mutant growth rescue, CellTiterGlo 48 h; note: potency is the fitted concentration of half-maximal effect; % of control where 0% means no effect; nearly all actives have a fitted effect of over 45% in size
#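 S. cerevisiae fusion-defective temperature-sensitive mutants (e.g. fzo1-1, mgm1-5) grown 48 h at 37C in YPEG (ethanol/glycerol non-fermentable) medium with 23 nl compound per well; growth rescue read as CellTiterGlo luminescence.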
# MBNL1 CUG block = inhibitors of human MBNL1 binding to CUG repeat RNA | Q9NR56 | TR-FRET MBNL1-His/biotin-(CUG)12 binding, 665/545 ratio | Potency, µM (top dose mostly 57.5 µM), for inactives: top-dose activity change, negative = inhibition, actives largely listed as inhibitors | 0.036% of 280,000 active | AID 2675; active = well fitted inhibition curve with a large enough effect in the signal ratio, with a control signal flat, not every such curve was filed as active; inconclusive = small, poorly fitted or top-dose-only effect, or effect the other way, or a change in a side signal; inactive = no such curve, though single readings can be large or run the other way; the % refers to the signal ratio; note: potency is the fitted concentration of half-maximal effect; % is set by controls: 0 for no effect and ±100 for the full control effect
# Target sequence (Q9NR56 whole entry, looked up): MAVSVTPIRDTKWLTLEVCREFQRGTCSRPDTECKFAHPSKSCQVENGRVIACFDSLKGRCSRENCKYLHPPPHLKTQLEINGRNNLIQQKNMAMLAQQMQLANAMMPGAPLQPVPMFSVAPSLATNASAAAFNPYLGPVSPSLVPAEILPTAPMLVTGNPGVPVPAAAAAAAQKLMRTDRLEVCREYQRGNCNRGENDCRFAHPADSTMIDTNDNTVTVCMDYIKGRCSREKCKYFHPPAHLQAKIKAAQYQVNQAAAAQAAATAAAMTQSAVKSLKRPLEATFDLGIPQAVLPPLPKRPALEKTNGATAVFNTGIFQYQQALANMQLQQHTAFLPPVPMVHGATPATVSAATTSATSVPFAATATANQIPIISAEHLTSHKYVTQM
#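 Inhibition of protein-RNA binding appears as loss of TR-FRET between terbium anti-His antibody on MBNL1-His and streptavidin-XL665 on biotin-(CUG)12. Activity is normalized to buffer-only and uninhibited-complex controls.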
# AT treatment = potential ataxia-telangiectasia treatment; F2112 A-T fibroblasts, KAP-1 phosphorylation AlphaLISA; neocarzinostatin DNA damage 30 min before lysis; Potency, µM (highest dose often 57.5 µM), without a hit: at the top dose activation, most hits filed as activators; 0.19% of 320,000 active; AID 485349; note: potency is the fitted concentration of half-maximal effect; % of control where 0% means no effect; nearly all actives have a fitted effect of over 45% in size
#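 ATM-like activity read as KAP-1 phosphorylation via AlphaLISA donor/acceptor antibody pairs after lysis and 6 hr at 25C. Cells were ATM-null patient fibroblasts (F2112, hTERT), dosed 60 min, then exposed to the DSB inducer NCS for 30 min.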
# Active calls of the source: *; ? = inconclusive; nt = not tested or not shown; [ ] = remark or other dose. A selection: hits, their analogues and other compounds. The true share with any hit is near 1.8%. Unless noted, calls come from the whole dose curve; as a rule, active = well fitted curve in the direction sought with a large enough effect; inconclusive = small, poorly fitted or top-dose-only effect, or another doubt; inactive = no such curve, though single readings can be large; an effect the other way counts as inactive or inconclusive.
SMILES,GRP78 ERSR act,ClpP mod,TCR act,Mito fusion yeast,MBNL1 CUG block,AT treatment
O=S(=O)(c1ccccc1)N1CCN(c2nc(-c3cccs3)nc3ccccc23)CC1,-1%,?,-10%[46.1 µM],19%,-16%,7%
N#C/C(=C\c1c(N2CCCCC2)nc2ccccn2c1=O)C(=O)NC1CCS(=O)(=O)C1 (stereo unspecified),-3%,4µM*,1%[46.1 µM],-6%,nt,1%
O=C(Nc1ccc(F)c(F)c1)c1cnn2c1NC(=C1CC1)C=C2C(F)(F)F,4%,-1%,nt,nt,nt,nt
CCCCCNC(=O)c1ccc2c(=O)n(CCOC)c(=O)[nH]c2c1,-1%,?,3%,0%,1%,nt
Cc1cc(C(C)(C)C)cc(S(=O)(=O)Nc2ccc(O)c(C(=O)O)c2)c1C,-2%,-27%,nt,3%,-11%,7%
Cc1ccc(NS(=O)(=O)c2ccc(-c3cc(C)no3)cc2)c(Br)c1,-4%,2%,nt,nt,nt,nt
COc1cc(/C=C/C(=O)OCC(=O)Nc2nnc(-c3ccccc3)o2)cc(OC)c1OC,-4%,18µM*,-2%,4%,nt,-9%
O=C1C(Cc2ccccc2)Nc2ncnc(N3CCN(c4ccccc4)CC3)c2N1Cc1ccccc1 (stereo unspecified),-2%,-4%,-1%,14%,nt,-4%
COc1cc(CN2CCCC(n3cc(C(=O)N4CCCC4)nn3)C2)cc(OC)c1 (stereo unspecified),1%,nt,nt,nt,nt,nt
O=C(NC1CC1)[C@@H]1C[C@@H](Sc2nc3ccccc3[nH]2)CN1CC1CCCCC1,-2%,nt,nt,nt,nt,nt
Cc1ccc2c(c1)CC1(CN2C)C(=O)OC2(CCCCC2)OC1=O,-6%,-3%,nt,2%,-7%,10%
C[C@@H]1[C@H](c2ccccc2)OCCS(=O)(=O)N1Cc1cccc(C(F)(F)F)c1,-2%,-1%,nt,nt,nt,nt
CC(C)(C)c1ccc(C(=O)N2CCC(C(=O)NC3CC3)CC2)cc1,6%,nt,2%,-3%,-4%,7%
CC(=O)Nc1ccc2nc(-c3ccncc3)[nH]c2c1,-4%,25µM*,2%,0%,17%,nt
CCCCCn1c(=O)[nH]c2cc(C(=O)NCCN3CCC(C)CC3)ccc2c1=O,1%,-1%,-5%,2%,-4%,-4%
CO[C@H]1[C@H](NC(=O)c2ccco2)c2ccccc2C12CCN(Cc1ccc3cccc(F)c3n1)CC2,-4%,nt,nt,nt,nt,nt
C=C1C=C(C(F)F)n2ncc(C(=O)NCc3ccc(Cl)cc3Cl)c2N1,-2%,13%,nt,nt,nt,nt
Cc1ccc(OCC(=O)N(Cc2ccccc2)C(C)C)c([N+](=O)[O-])n1,-5%,3.2µM*,4%[46.1 µM],1%,nt,0%
Cc1nn(CCc2nn[nH]n2)c2nc(-c3ccccc3)cc(C(F)(F)F)c12,-3%,3%,5%,-3%,-2%,-3%
CCCCN1C=C(C(=O)OC)C(c2ccccc2C(F)(F)F)C(C(=O)OC)=C1,-6%,32µM*,-2%,2%,3%,2%
Cc1ccccc1Nc1nnc(SCC(=O)Nc2ccccc2[N+](=O)[O-])s1,-3%,32µM*,5%[46.1 µM],11%,?,5%
COC(=O)C1CCN(C(=O)COC(=O)Cc2c[nH]c3ccccc23)CC1,-2%,32µM*,-5%,-3%,-6%,6%
COc1ccc2ccccc2c1C(=O)/C=C\c1ccoc1,0%,1%,2%[46.1 µM],10µM*,-14%[11.5 µM],2%
COc1ccc(-c2cc3cc4c(cc3cn2)OCO4)cc1,-9%,14µM*,4%,nt,nt,5%
Cc1ccc(C(=O)Nc2c(-c3cccs3)nc3cc(C)ccn23)cc1,-2%,0%,-2%,6%,-4%,0%
SMILES,GRP78 ERSR act,ClpP mod,TCR act,Mito fusion yeast,MBNL1 CUG block,AT treatment
c1ccc(-c2ncnc3cc4n(c23)CCC4)cc1,-7%,28µM*,-1%[46.1 µM],-1%,-5%,1%
CCOc1ccc(S(=O)(=O)NCc2ccc(Cl)cc2)c2cccnc12,-3%,16µM*,0%,0%,10%,1%
CSc1nnc(CNC(=O)c2cccc3ccccc23)n1-c1ccccc1C,-4%,nt,nt,nt,nt,nt
C=C1C=C(C(F)F)n2ncc(C(=O)N3CCCCC3)c2N1,-3%,-2%,nt,nt,nt,nt
CN1N=C(C(=O)N2CCOc3ccc(CN4CCCC(C(=O)c5cccnc5)C4)cc3C2)CCC1=O (stereo unspecified),-7%,nt,nt,nt,nt,nt
O=C1NC(=O)c2c(NC(=O)C3CCCO3)cccc21 (stereo unspecified),-5%,16µM*,1%,-2%,20%,nt
Cc1ccc2cc(C#N)c(SCC(=O)NNC(=O)Cc3ccccc3)nc2c1,-3%,28µM*,-6%[46.1 µM],-3%,nt,12%
CCCN1CNc2c(c(=O)[nH]c(=S)n2CCc2ccsc2)C1,nt,-2%,nt,nt,nt,nt
CCN(C(=O)COC(=O)c1ccc2c(c1)OCO2)c1ccc(F)cc1,-2%,28µM*,5%[46.1 µM],nt,nt,3%
COCCN(CCOC)c1ncnc2c1c(-c1ccccc1)cn2-c1ccc(C)c(Cl)c1,6%,28µM*,nt,nt,nt,nt
Cc1ccccc1CS(=O)(=O)CCC(=O)N1CCN(c2ccc(N3CCOCC3)nn2)CC1,-5%,22µM*,nt,-1%,21%,12%
C[C@H]1C=C(C(=O)NCc2nc3ccccc3[nH]2)O[C@@H](OCCCCO)C1,-2%,-3%,-4%,nt,nt,nt
CCCCC/C=C/C/C=C/CCCCCCCC(=O)NC(C)c1ccccc1 (stereo unspecified),-3%,nt,nt,nt,nt,nt
Cc1ccc(CNc2nc3cc(-c4ccccc4)sc3c(=O)n2C)c(C)c1,-2%,28µM*,nt,nt,nt,nt
CSCCC(NC(=O)C1CCC(C)CC1)C(=O)N1CCN(c2ccccn2)CC1 (stereo unspecified),-2%,?,9%,0%,-2%,-3%
Cc1ccc(-c2cc(C(=O)N/N=C/C=C/c3ccccc3)n[nH]2)s1,6%,-4%,-3%[46.1 µM],16µM*,-3%,0%
O=C(NCC1CCC2(CCN(Cc3ccc4ncccc4c3)CC2)O1)C1CCCO1 (stereo unspecified),-3%,nt,nt,nt,nt,nt
O=C(Nc1cccc(Cl)c1)Nn1cnnc1,-5%,1%,-4%,1%,25µM*,-1%
O=C1NC(c2ccc3ccccc3c2)Nc2ccccc21 (stereo unspecified),-4%,4%,nt,nt,nt,nt
N=c1ccccn1CC(O)COc1ccccc1 (stereo unspecified),-3%,?,1%,3%,16%,5%
Cc1c(-c2nc3ccccc3[nH]2)cnn1C,4%,-2%,5%,-1%,nt,-1%
N#Cc1c(-c2ccc(Cl)cc2)ccn2nc(CCC(=O)O)nc12,0%,25µM*,5%,-2%,?,nt

# Screens (PubChem BioAssay)
